Sampled rows, rich in hits. Any-hit rate of the full collection: about 0.34%.
ASM inhibitor = inhibitors of human secretory acid sphingomyelinase | placental ASM, HMU-PC fluorogenic substrate, 60 min | Potency, µM (titrated, usually from 57.5 µM), for the others: at the highest dose activity change, negative = inhibition, most hits filed as inhibitors | 340,000 tested, 0.006% active
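Human placenta-derived ASM preincubated with compound 10 min at room temperature, then reacted with 9 uM (final) fluorogenic HMU-PC substrate for 60 min at 37 C. Stop solution raises pH to 10; fluorescence read at Ex 386/Em 447 nm.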
Vif-A3G inh = blocks the Vif interaction with human APOBEC3G. 410,000 tested, 0.076% active. Q9HC16. AID 602310. Potency, µM (titrated, usually from 46.1 µM), for the others: top-dose activity, negative = active, most hits filed as inhibitors. HeLa A3G-eYFP + Vif (tagged APOBEC3G with the HIV-1 protein that degrades it), YFP fluorescence, overnight; further: on the % scale 0 is the no-effect control and ±100 the full control effect; nearly all actives have a fitted effect of over 60% in size
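HeLa cells stably expressing Vif and C-terminally eYFP-tagged A3G, seeded overnight at 37 deg C, then exposed to compound by pintool overnight at 37 deg C. Rise in yellow fluorescence (Ex 488/Em 500-530, Acumen) marks blocked Vif-driven A3G degradation.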
Rango dissoc inh = inhibition of RanGTP-driven Rango-importin beta dissociation; O95149+P62826; Biochemical FRET Rango-importin beta, RanGTP-induced dissociation; Potency, µM (series often up to 46.1 µM), inactives show at the highest dose activity change, negative = inhibition; 340,000 tested, 0.071% active; calls by dose curve; further: % of control where 0% means no effect; nearly all actives have a fitted effect of over 45% in size
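Rango FRET biosensor (snurportin-1 IBB flanked by N-terminal EYFP and C-terminal CFP10) at 0.1 uM, with 0.25 uM importin beta in PBS, 1mM DTT, 0.02% Tween-20, 0.1% BSA. 0.6 uM Ran, 2mM GTP and 0.2 uM RCC1 were then added for 45 min at room temperature. Inhibition read as loss of FRET rise.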
Vif-A3F inh = Vif-A3F binding inhibition; 390,000 tested, 0.2% active; AID 602313; Potency, µM (series often up to 46.1 µM), for the others: at the highest dose activity, negative = active; HeLa A3F-eYFP + Vif (tagged APOBEC3F with the HIV-1 protein that degrades it), YFP fluorescence increase; further: % of control where 0% means no effect; nearly all actives have a fitted effect of over 65% in size
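HeLa cells stably expressing A3F-eYFP plus Vif, plated and incubated overnight at 37 deg C, then exposed to compounds overnight at 37 deg C. Blocked degradation read as raised yellow fluorescence (Ex 488/Em 500-530).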
Rango complex inh = Rango-importin beta binding inhibition; Rango CFP/YFP FRET sensor + importin beta, 45 min; Potency, µM (top dose mostly 92.2 µM), for the others: at the top dose inhibition of complex formation; Q14974; 340,000 tested, 0.031% active; calls by dose curve;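 further: 0% = DMSO wells and 100% = buffer wells lacking importin beta; nearly all actives have a fitted effect of over 15% in size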
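FRET biosensor Rango (snurportin 1 IBB between N-terminal EYFP and C-terminal Cerulean), 50 nM in PBS/1 mM DTT/0.02% Tween-20/0.1% BSA, preincubated 5 min RT with compound; 0.125 microM importin beta added, 45 min RT, CFP/YFP FRET ratio read.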
Eya2 inh = blocks the phosphatase activity of human Eya2 | O00167 | recombinant Eya2, OMFP fluorescence dephosphorylation (OMFP is methylfluorescein phosphate) | Potency, µM (series often up to 76.9 µM), inactives show top-dose activity, negative = inhibition, most hits filed as inhibitors | 330,000 tested, 0.006% active | AID 488837; further: on the % scale 0 is the no-effect control and ±100 the full control effect
Target sequence (O00167 whole entry, looked up): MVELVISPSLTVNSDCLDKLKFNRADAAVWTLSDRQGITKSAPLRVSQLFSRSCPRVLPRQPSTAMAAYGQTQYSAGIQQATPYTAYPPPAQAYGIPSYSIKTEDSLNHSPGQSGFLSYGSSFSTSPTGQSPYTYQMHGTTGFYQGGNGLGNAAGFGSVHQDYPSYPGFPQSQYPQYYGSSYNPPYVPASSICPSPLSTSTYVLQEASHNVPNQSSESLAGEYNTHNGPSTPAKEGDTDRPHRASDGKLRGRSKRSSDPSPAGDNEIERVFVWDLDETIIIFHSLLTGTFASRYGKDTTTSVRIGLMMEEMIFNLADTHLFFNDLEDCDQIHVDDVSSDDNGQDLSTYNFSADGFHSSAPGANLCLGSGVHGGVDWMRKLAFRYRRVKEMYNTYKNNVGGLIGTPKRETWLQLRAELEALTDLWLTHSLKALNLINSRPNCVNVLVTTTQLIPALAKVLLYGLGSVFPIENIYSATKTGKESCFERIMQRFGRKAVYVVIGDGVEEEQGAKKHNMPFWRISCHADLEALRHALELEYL
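Eya2 (0.2 uM) preincubated 10 min at ambient with compound, then OMFP substrate added at 50 uM; 10 min reaction in 50 mM HEPES pH 7.5, 50 mM NaCl, 5 uM MgCl2, 0.05% BSA, 1 mM DTT. Fluorescence read at Ex 485/Em 525 nm.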
The depositor's hits bear a star. Unless noted, the call rests on the fitted dose curve; in most records, active means well fitted curve in the direction sought with a large enough effect; inconclusive means small, poorly fitted or top-dose-only effect, or another doubt; inactive means no such curve, though single readings can be large; an effect the other way counts as inactive or inconclusive. Potency means the concentration at half of the fitted maximal effect.

Results for Nc1nc(N)c2c(Oc3ccc(F)cc3)cccc2n1 ?
Vif-A3G inh: 1%

How did CCOC(=O)C(C)Nc1ncnc2onc(C)c12 (stereo unspecified) do in these assays?
Vif-A3G inh: -1%; Vif-A3F inh: 3%

How did OCC1O[C@H]([S-])[C@H](O)[C@@H](O)[C@@H]1O.[Au+] (stereo partly specified) do in these assays?
Eya2 inh: -3%

How did CCOC(=O)c1c(-c2ccc(OC)cc2)csc1/N=C/C1C(=O)CCCC1=O do in these assays?
ASM inhibitor: -9%; Vif-A3G inh: inconclusive; Rango dissoc inh: inconclusive; Vif-A3F inh: 25µM*; Rango complex inh: inconclusive; Eya2 inh: 11%

How did CC(C)N1CCc2c(sc(NC(=O)c3ccc(S(=O)(=O)N4CCc5ccccc54)cc3)c2C(N)=O)C1 do in these assays?
ASM inhibitor: -2%; Vif-A3G inh: 20µM*; Rango dissoc inh: inconclusive; Vif-A3F inh: 6.3µM*; Rango complex inh: inconclusive; Eya2 inh: -4%

How did Nc1[nH]c2cc([N+](=O)[O-])ccc2c1-c1ccccn1 do in these assays?
ASM inhibitor: -18%; Vif-A3G inh: inconclusive; Rango dissoc inh: -11%; Vif-A3F inh: 10µM*; Rango complex inh: 16%; Eya2 inh: -4%

What do the screens show for `CCCN(CCC)c1ccc(/C=C/c2ccnc3ccccc23)cc1`?
Vif-A3G inh: 11µM*

Results for COc1cccc(CSc2nc3ccccc3c3nc(CCn4c(C)nc5ccccc54)nn23)c1 ?
Vif-A3G inh: -1%; Vif-A3F inh: 0%

How did COc1ccc(O)c(C(=O)c2coc(=N)c(C(=O)Nc3ccc(SC(F)F)cc3)c2)c1 do in these assays?
ASM inhibitor: -8%; Vif-A3G inh: 5%; Rango dissoc inh: inconclusive; Vif-A3F inh: 13µM*; Rango complex inh: inconclusive; Eya2 inh: -1%

What do the screens show for `Cc1ccc(N2CCn3c2nc2c3c(=O)n(Cc3cccc(Cl)c3)c(=O)n2C)cc1C`?
Vif-A3G inh: 4%; Vif-A3F inh: 6%

Results for CC(=O)c1ccc2cccc3c2c1N=CN3C ?
ASM inhibitor: 140%; Vif-A3G inh: 13µM*; Rango dissoc inh: inconclusive; Vif-A3F inh: inconclusive; Rango complex inh: inconclusive; Eya2 inh: -3%

How did CCCCCCCCCC[n+]1cccc2cc(Cl)ccc21 do in these assays?
Vif-A3G inh: -18%

Bioassay records deposited in PubChem by National Center for Advancing Translational Sciences (NCATS).
